AHR activator – AHR activators, primary screen, cell-based, luminescence, luciferase reporter, human; Aryl hydrocarbon receptor (Homo sapiens), P35869; AHR-responsive luciferase reporter cells; activation, % at 5 µM; actives 2.5% (n = 320,000); in the data active = activation above about 47%
Bfl-1 A1 inh – caspase 3/7 activation in MEF A1-2A-BIM cells, primary screen, A1 inhibitor project, cell-based, luminescence, HTS; Caspase-Glo 3/7 luminescence, 3 h; percent of clofoctol response, vehicle zero; caspase activation, % (no concentration beside the values); actives 0.066% (n = 330,000);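 active = over half of replicate activation scores above 10%, or exactly half above 10 with the replicate mean above 10; inconclusive = replicate mean below 10 yet half the replicates above 10; inactive = over half of replicates below 10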
Efflux pump mplx – inhibitors of Candida efflux pumps in yeast, primary screen, S. cerevisiae, Nile Red, multiplex; S. cerevisiae Candida pump triplex; inhibition, % at 10 µM; actives 0.44% (n = 330,000); AID 485275, 2010;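 active = plate passing quality check with inhibition over a set limit, or well fluorescence over plate mean plus 4 SD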;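 also: Nile Red retained in pooled yeast measured as flow cytometry median fluorescence; higher means more Nile Red kept so more efflux inhibition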
Mot1-301 SUMO – yeast Mot1-301 growth rescue at high temperature, primary screen, SUMOylation pathway inhibitor project, S. cerevisiae, ATP luminescence, 38.5C; AID 2716, 2010; growth rescue, % at 18.8 µM; S. cerevisiae Mot1-301 growth rescue; percent above DMSO median, 100 means doubled; actives 1% (n = 320,000);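 active = every valid replicate shows activation above 250% relative to neutral control wells; inactive = the rest, any valid replicate at or below 250%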
ALR H2O2 inh – inhibitors of human ALR sulfhydryl oxidase, primary screen, biochemical, H2O2 detection, HRP-luminol luminescence, single point. FAD-linked sulfhydryl oxidase ALR (Homo sapiens), P55789. purified ALR, DTT oxidation. inhibition, % (concentration not given with the values). actives 3.8% (n = 290,000);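 active = mean replicate inhibition above about 79%, with every replicate also reaching it, limit read from the data; inconclusive = only one of the two criteria met; inactive = mean below limit and not every replicate reaching it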
Target sequence (P55789 whole entry, looked up): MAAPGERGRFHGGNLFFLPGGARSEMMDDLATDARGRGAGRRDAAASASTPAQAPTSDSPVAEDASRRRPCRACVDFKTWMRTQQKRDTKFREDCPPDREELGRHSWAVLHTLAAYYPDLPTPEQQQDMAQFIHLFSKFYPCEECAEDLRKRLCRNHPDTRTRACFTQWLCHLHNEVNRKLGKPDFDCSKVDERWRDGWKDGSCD
VLA-4 inh – inhibition in human VLA-4 binding assay, primary screen, VLA-4 allosteric modulator project, MLPCN library, flow cytometry, VLA-4 expressing cells; Integrin alpha-4 (Homo sapiens), P13612; ligand binding flow cytometry; inhibition, % (about 7 µM as worked out from the volumes in the protocol); actives 0.2% (n = 330,000); in the data active = inhibition above about 50%
Each line names hits and unclear results; the compound was inactive in the other large screens. Compounds with a hit are over-represented: about 7.2% of the library has one in this group of screens.

COc1ccc(OC)c(-c2csc(CCn3nc(C)cc3C)n2)c1	none (no result: ALR H2O2 inh)
CSc1sc(-c2ccnc(=S)[nH]2)c(-c2ccccc2)c1C#N	ALR H2O2 inh 96.0
CCOC(=O)C(C)Sc1ncc(-c2ccc(Cl)cc2)cn1 (centres undefined)	none
CC(C)NC(=O)NC(=O)COC(=O)c1cc(S(=O)(=O)N2CCCCC2)ccc1N1CCOCC1	none
CCOC(=O)N1CCN(c2ccccc2O)CC1	ALR H2O2 inh 99
CCN(CC)CCn1c(=N)n(CC(=O)c2ccc(Br)s2)c2ccccc21	AHR activator 70.0
O=C(O)CCc1ccc(-c2cccs2)n1Cc1ccco1	ALR H2O2 inh 99.0
CCn1c(SCc2cccc(F)c2)nc2c(c1=O)SCC2	ALR H2O2 inh 96.5
Oc1ccc(C2=NN(c3ccccc3)C(c3ccc(F)cc3)C2)cc1 (centres undefined)	ALR H2O2 inh 96.8
CCc1ccc(Nc2cnn(-c3nc4ccccc4s3)c(=O)c2Cl)cc1	AHR activator 49
Cc1ccc2nc(SCC(=O)Nc3cccnc3Cl)[nH]c2c1	ALR H2O2 inh 88
COc1ccc(N2CCN(S(=O)(=O)CCNC(=O)COc3ccccc3OC)CC2)cc1	ALR H2O2 inh 93
COc1ccc(CCC(=O)OCC(=O)N(CC(C)C)c2c(N)n(Cc3ccccc3)c(=O)[nH]c2=O)cc1	none
O=C(CNCc1cccs1)Nc1ccc(OC(F)(F)F)cc1	none
CC1CCCN(c2nc3ccccc3nc2C(C#N)S(=O)(=O)c2cccs2)C1 (centres undefined)	ALR H2O2 inh 96.8
CC(=O)c1sc(-c2ccc(Cl)cc2)nc1C	none (no result: ALR H2O2 inh)
CCOc1ccc(-c2nc(CSCC(=O)NCC3CCCO3)c(C)o2)cc1 (centres undefined)	ALR H2O2 inh 99
CC(C)(C)c1ccc(-c2nc(N)nc(N)n2)cc1	none
CC(Sc1nnc(-c2ccc(O)cc2)o1)C(=O)Nc1cccc2ccccc12 (centres undefined)	none (no result: ALR H2O2 inh)
O=c1ccc(N=Nc2ccccc2)ccc1O	ALR H2O2 inh 98.0
CCCN(C(=O)c1cccc(S(=O)(=O)N2CCCc3ccccc32)c1)C1CCS(=O)(=O)C1 (centres undefined)	none (no result: ALR H2O2 inh)
Brc1ccc(-c2ccc(/C=N/Nc3nncc(-c4ccccc4)n3)o2)cc1	none
C/C(=N\OCC(=O)OCC(=O)NCc1ccccc1)c1ccc2c(c1)OCO2	none
COCCN(C(=O)COC(=O)C1CC1)c1c(N)n(Cc2ccccc2)c(=O)[nH]c1=O	none
Cn1c(N)c(C(=O)COC(=O)CCC(=O)c2ccc(F)cc2)c(=O)n(C)c1=O	none
COc1ccccc1N1CCN(S(=O)(=O)c2ccccc2)CC1	ALR H2O2 inh 97.6
O=C(C1=C[C@H](c2ccc(Br)cc2)C[C@H](OCCCCO)O1)N1CCN(Cc2ccccc2)CC1	none (no result: Efflux pump mplx, VLA-4 inh)
CCOC(=O)c1cc(C)sc1NC(=O)CN1CCN(C(=O)C2CCCO2)CC1 (centres undefined)	ALR H2O2 inh 96
Nc1[nH]c2cc([N+](=O)[O-])ccc2c1-c1ccccn1	ALR H2O2 inh 92
O=C(NC(=S)NCc1nc2ccccc2[nH]1)c1ccc(F)cc1	ALR H2O2 inh 76
Cc1cc(C)c([N+](=O)[O-])cc1NCC(=O)N1CCN(c2ccccc2)CC1	none
NS(=O)(=O)c1ccc(-c2ccc(/C=N/NC(=O)c3ccc([N+](=O)[O-])cc3)o2)cc1	Mot1-301 SUMO 311.1
CN1C(=O)[C@@H]2[C@H](C1=O)[C@@H]1C(=O)Nc3ccccc3C(=O)N1[C@@H]2c1ccc(Br)cc1	none
O=C(NCCS(=O)(=O)N1CCN(c2ccccc2F)CC1)c1cccc(Br)c1	none
Cn1cnc2c1c(=O)n(Cc1ccccc1)c(=O)n2C	none
CC(C)N1CCN(Cc2ccc(-c3ccccc3Cl)o2)CC1CCO (centres undefined)	none
CCC1CCCCN1C(=O)CSc1nnc(-c2cccs2)o1 (centres undefined)	none
Cc1ccc(NC(=O)c2ccc(NC(=O)c3ccccc3)cc2)cc1C	none
COc1ccccc1NS(=O)(=O)c1cccc(C(=O)NN=C2CCCC2)c1	none
Cc1ccc2c(CC(=O)OC(C)C(=O)NCc3ccc4c(c3)OCO4)coc2c1 (centres undefined)	none
Cc1ccc2nc(SCC(=O)Nc3cccc(S(=O)(=O)N(C)C)c3)[nH]c2c1	none (no result: ALR H2O2 inh)
Cc1ccsc1C(=O)N/N=C/c1ccc2c(c1)OCO2	none
COc1ccccc1N1CCN(C(=O)c2cc(C)oc2C)CC1	none (no result: ALR H2O2 inh)
COc1ccc(S(=O)(=O)N2CCOCC2)cc1NC(=O)CCc1cc(OC)c(OC)c(OC)c1	none
CCC1CCCCN1C(=O)CSc1nc(N)c(NC(=O)c2ccco2)c(=O)[nH]1 (centres undefined)	ALR H2O2 inh 85
C=CCn1c(SCC)nc2sc3c(c2c1=O)CCc1ccccc1-3	none
O=C(Nc1ccc(F)cc1)C1CCCO1 (centres undefined)	none
CCc1cc2c3c(c1)C1(C(=O)N3C(C)(C)CC2C)C(C#N)=C(N)N2C(=C1C#N)Nc1ccccc12 (centres undefined)	Mot1-301 SUMO 608.4
O=C(O)c1ccc(-c2ccc(/C=N/Nc3ccc([N+](=O)[O-])cc3)o2)cc1	none
CN(Cc1ccccc1)S(=O)(=O)c1ccc(Cl)c(C(=O)OCC(=O)NC2CCS(=O)(=O)C2)c1 (centres undefined)	none
O=C(CCN1CCCCCC1)c1ccccc1	ALR H2O2 inh 90.7
CCOP(=O)(OCC)C(Nc1ccc(C(=O)O)cc1)c1ccccc1 (centres undefined)	none
CN(C)S(=O)(=O)N1CCN(c2ccccc2)CC1	ALR H2O2 inh 79.4
Cc1cc(C)nc(NNC2=CC(=[N+]3CCCCC3)CC(C)(C)C2)n1	ALR H2O2 inh 99
O=C(Oc1ccccc1/C=C\C(=O)c1cc2ccccc2o1)c1cccc(F)c1	AHR activator 70
CCN(CCO)Cc1cc(=O)oc2cc3c(cc12)CCC3	ALR H2O2 inh 87
Cc1cccc(N=Nc2c(N)n[nH]c2-c2ccc(Cl)cc2)c1	none
Cc1ccc(C2=Nn3c(COc4ccc(Cl)cc4)nnc3SC2CC(=O)O)cc1 (centres undefined)	ALR H2O2 inh 97.5
O=C(Nc1ccccc1N1CCCC1)C1CC(=O)N(Cc2ccccc2)C1 (centres undefined)	ALR H2O2 inh 97
O=C(COC(=O)c1cccc(S(=O)(=O)N2CCOCC2)c1)Nc1ccc2c(c1)OCO2	none
O=C(CCS(=O)(=O)c1ccccc1)N1CCN(c2ccccc2)CC1	ALR H2O2 inh 99
S=C(N/N=C/c1ccc2c(c1)OCO2)NC1CC2CCC1C2 (centres undefined)	AHR activator 68.5
O=C(Nc1ccccc1N1CCCC1)c1cccnc1	ALR H2O2 inh 98.4

High-throughput results deposited in PubChem by several laboratories.
